# Compounds with a hit are over-represented: about 7.5% of the library has one in this group of screens.
# Giardia FBPA inh: blocks Giardia fructose-bisphosphate aldolase activity | hit rate 0.71% among 290,000 | A8B2U2 | Potency, µM (top dose mostly 59.6 µM), for the others: at the highest dose activity, negative = inhibition, usual class: inhibitors | purified Giardia FBPA; also: potency is read from the fitted curve at half-maximal effect; nearly all actives have a fitted effect of over 55% in size
# Target sequence (A8B2U2 whole entry, looked up): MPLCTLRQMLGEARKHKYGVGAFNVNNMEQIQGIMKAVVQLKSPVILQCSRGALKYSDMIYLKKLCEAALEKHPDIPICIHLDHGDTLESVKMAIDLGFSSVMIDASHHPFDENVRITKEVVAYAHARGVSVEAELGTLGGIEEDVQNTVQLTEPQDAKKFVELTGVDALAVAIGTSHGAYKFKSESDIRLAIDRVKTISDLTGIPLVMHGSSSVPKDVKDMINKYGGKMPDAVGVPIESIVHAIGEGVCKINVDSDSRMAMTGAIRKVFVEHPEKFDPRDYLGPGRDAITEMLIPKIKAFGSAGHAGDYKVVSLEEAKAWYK
#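 40 nM FBPA preincubated 10 min at RT with compound (up to 57.5 uM final), then substrate plus GAPDH/TPI/NAD/arsenate coupling and diaphorase/resazurin added. Fluorescence read after 20 min at RT, 525/598 nm.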
# FMDV antiviral: antivirals against foot and mouth disease virus; FMDV antiviral cell-based qHTS; AID 1159524; Potency, µM (top dose mostly 57.9 µM), for the others: top-dose activity change, negative = inhibition, most hits filed as inhibitors; hit rate 1.2% among 410,000; calls by dose curve; tested in HEK293T cells; also: read-out not given here; potency is read from the fitted curve at half-maximal effect; nearly all actives have a fitted effect of over 45% in size
# VACV mCherry inh: vaccinia inhibition (mCherry reporter) | Vaccinia virus mCherry reporter infection, fluorescence | Potency, µM (top dose mostly 36.5 µM), for the others: at the top dose activity change, negative = inhibition, hits mostly inhibitors | hit rate 0.63% among 310,000 | AID 720579; calls by dose curve; tested in A549 cells; also: potency is read from the fitted curve at half-maximal effect; nearly all actives have a fitted effect of over 35% in size
# HCV inh: HCV inhibition; Huh7.5.1 HCVcc-Cre infection, luciferase reporter, 44 h; Potency, µM (titrated, usually from 41.8 µM), for the others: at the top dose activity change, negative = inhibition, hits mostly inhibitors; hit rate 3.4% among 340,000; AID 651820; also: potency is read from the fitted curve at half-maximal effect
#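 Cells seeded at 1,000/well and cultured 4 h, then compounds added followed by HCVcc-Cre virus (~0.5 moi). After 44 h further culture, luciferase substrate was added, plates held 15 min at room temperature, and luminescence read for 15 sec.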
# HCMV inh: human cytomegalovirus inhibition. hit rate 4.5% among 410,000. AID 1259415. HFF cells, HCMV-luciferase reporter, 72 h; stronger effect = lower value. activity change, negative = inhibition, % at 57.5 µM; in the data active = activity change below about -60%; inconclusive = no clear call, values can overlap the other calls; inactive = above about -39%
#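 Two-dose cell screen: HFF monolayers treated with compounds and infected with luciferase-expressing HCMV at 1 PFU/cell, 72 h at 37C, then lysed for luciferase measurement.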
# VACV Venus inh: inhibitors of vaccinia virus (Venus reporter); Vaccinia virus Venus reporter expression, fluorescence; Potency, µM (doses to about 36.5 µM), for inactives: at the top dose activity change, negative = inhibition, usual class: inhibitors; hit rate 0.46% among 330,000; calls by dose curve; tested in A549 cells; also: potency is read from the fitted curve at half-maximal effect; nearly all actives have a fitted effect of over 30% in size
# * = called active by the depositor; i = inactive; ? = inconclusive; nt = not tested or not shown. Unless noted, calls follow the shape of the dose curve; as a rule, active = well fitted curve in the direction sought with a large enough effect; inconclusive = small, poorly fitted or top-dose-only effect, or another doubt; inactive = no such curve, though single readings can be large; an effect the other way counts as inactive or inconclusive. % is scaled to controls: 0 for no effect and ±100 for the full control effect.
SMILES,Giardia FBPA inh,FMDV antiviral,VACV mCherry inh,HCV inh,HCMV inh,VACV Venus inh
O=C(O)CC1SC(=O)N(CC(=O)c2ccccc2)C1=O (stereo not given),0.2%,-9.5%,i,23.5%,-10.7,-4.7%
O=C(CCC(=O)OCCOc1ccccc1)OCCOc1ccccc1,nt,-8.9%,15.7%,nt,-97.9*,10.2%
CC1CCN(CCC(=O)Nc2ccc3c(c2)CCC3)CC1,-3.9%,nt,i,?,-80.4*,-1.6%
CN(C)S(=O)(=O)c1ccc(C(=O)Nc2ccccc2[N+](=O)[O-])cc1,10.1%,-23.9%,-8.6%,1.7%,-65.0*,-22.1%
CC(C)NCC(O)Cn1c2c(c3ccccc31)CCc1c-2cnn1-c1ccccc1 (stereo not given),-8.1%,?,nt,?,-103.5*,11.2µM*
CC(=O)N1CCSc2ccc(S(=O)(=O)Nc3ccccc3C)cc21,nt,-3.6%,i,11.2µM*,-12.2,-14.1%
COc1ccc2cc3cc(C(=O)NCCN4CCN(c5ccccc5F)CC4)oc3nc2c1,-1.3%,17.8µM*,-16.0%,?,-29.7,-8.1%
CCOc1ccc(S(=O)(=O)NC(C)(C)C)cc1-c1nc2c(C(C)(C)C)nn(C)c2c(=O)[nH]1,-7.4%,nt,?,7.08µM*,-36.7,?
O=C(CSc1nnc(SCc2ccccc2)s1)N/N=C/c1c(Cl)cccc1Cl,5.5%,1.0%,-21.4%,-1.0%,?,?
Cc1c(C(=O)Nc2ccc(S(=O)(=O)N(C)C3CCN(C)CC3)cc2)oc2c(Cl)cccc12,nt,-29.2%,?,2µM*,-35.2,?
CCN(C=NC1=NN(c2cccc(C(F)(F)F)c2)CC1)CC,-0.6%,43.1%,i,11.2µM*,-22.4,-27.0%
COc1ccccc1C(c1nnnn1Cc1ccco1)N1CCN(c2cccc(C)c2C)CC1 (stereo not given),0.9%,-3.3%,nt,12.6µM*,-27.3,nt
CCN(c1ccccc1)S(=O)(=O)c1ccc(C(=O)N2CCN(c3ccccc3)CC2)cc1,nt,-21.9%,-29.0%,?,4.6,-23.4%
CCc1ccc(CNCc2c(C(=O)O)n(Cc3ccc(C)cc3)c3cc(C)ccc23)cc1,nt,0.0%,?,nt,-93.8*,?
COC(=O)c1c(C)nn(-c2ccc(F)c(Cl)c2)c1-c1cc(C)on1,2.2%,?,-2.5%,8.91µM*,-27.6,-11.8%
COc1ccccc1C1CC(=O)Nc2cc3c(cc21)OCCO3 (stereo not given),-15.9%,?,?,?,-85.0*,?
O=C(NC(=S)Nc1ccccc1)c1ccc(Br)o1,-13.0%,66.7%,-0.4%,-8.9%,-23.3,-14.8%
C[C@H](CO)N1C[C@H](C)[C@@H](CN(C)C(=O)Nc2ccc3c(c2)OCO3)Oc2ccc(NS(=O)(=O)c3cn(C)cn3)cc2C1=O,nt,-15.2%,i,4.1%,-9.3,-7.0%
Cc1csc(NC(=O)c2cc3c(C)nn(Cc4ccccc4Cl)c3s2)n1,-0.3%,?,-13.0%,?,-16.3,-24.5%
CCNC(=O)c1ccccc1NC(=O)c1cccc(S(=O)(=O)N2CCC(C)CC2)c1,-2.9%,?,nt,10µM*,?,?
CCCCc1nnc(SCc2cc(=O)c3cc(C(=O)OCC)ccc3[nH]2)n1C,nt,5.5%,-3.8%,nt,-12.6,-5.3%
CCOC(=O)Cn1nnc2c(sc3nc4c(c(-c5ccc(Cl)cc5)c32)CCC4)c1=O,0.1%,0.0%,nt,12.0%,-24.6,-4.3%
COCCn1nnnc1C(C(C)C)N(Cc1ccccc1)Cc1cc2cc(OC)ccc2[nH]c1=O (stereo not given),-22.0%,0.0%,nt,?,-18.4,-22.9%
CCOC(=O)c1c(-c2ccccc2)cn2ccccc12,-0.3%,-20.6%,nt,?,-33.5,-27.7%
O=C(COC(=O)c1n[nH]c(=O)c2ccccc12)Nc1cccc(S(=O)(=O)N2CCOCC2)c1,nt,-17.2%,nt,10.7%,7.6,nt
SMILES,Giardia FBPA inh,FMDV antiviral,VACV mCherry inh,HCV inh,HCMV inh,VACV Venus inh
Cc1cccc(-n2c(SCC(N)=O)nc3c(c2=O)C2(CCCC2)Cc2ccccc2-3)c1,12.8%,?,?,?,?,?
CC12CCC(C)(O1)C1C(=O)N(c3nccs3)C(=O)C12 (stereo not given),nt,29.5%,i,19.5%,26.4,-5.2%
COc1ccc(NC(=O)Cn2c(=O)oc3cc(S(=O)(=O)NC(C)C)ccc32)cc1OC,nt,31.6%,-13.0%,nt,0.0,-6.6%
O=C(Cc1ccccc1F)OCN1C(=O)c2ccccc2C1=O,nt,4.6%,nt,6.4%,-4.9,nt
O=C(Nc1ccn(CCCNCc2cccc3ccccc23)c(=O)n1)OCc1ccccc1,nt,-1.3%,-24.9%,nt,-8.8,-4.9%
CCCc1ncc(CN2CCC(C(=O)Nc3cccc(-c4cscn4)c3)CC2)cn1,-1.3%,-27.4%,nt,11.2µM*,-25.3,nt

# Screening data from PubChem.
